From PubChem BioAssay
An excerpt weighted towards active compounds, which were near 3.5% of everything screened.
mHTT CaM bind – mutant huntingtin-calmodulin interaction inhibitors – biochemical, AlphaScreen, primary screen; AlphaScreen His-mHTT/GST-CaM binding, luminescence; inhibition, % at 15 µM; 190,000 tested, 3.6% active
Target sequence (P42858 whole entry, looked up, change not shown): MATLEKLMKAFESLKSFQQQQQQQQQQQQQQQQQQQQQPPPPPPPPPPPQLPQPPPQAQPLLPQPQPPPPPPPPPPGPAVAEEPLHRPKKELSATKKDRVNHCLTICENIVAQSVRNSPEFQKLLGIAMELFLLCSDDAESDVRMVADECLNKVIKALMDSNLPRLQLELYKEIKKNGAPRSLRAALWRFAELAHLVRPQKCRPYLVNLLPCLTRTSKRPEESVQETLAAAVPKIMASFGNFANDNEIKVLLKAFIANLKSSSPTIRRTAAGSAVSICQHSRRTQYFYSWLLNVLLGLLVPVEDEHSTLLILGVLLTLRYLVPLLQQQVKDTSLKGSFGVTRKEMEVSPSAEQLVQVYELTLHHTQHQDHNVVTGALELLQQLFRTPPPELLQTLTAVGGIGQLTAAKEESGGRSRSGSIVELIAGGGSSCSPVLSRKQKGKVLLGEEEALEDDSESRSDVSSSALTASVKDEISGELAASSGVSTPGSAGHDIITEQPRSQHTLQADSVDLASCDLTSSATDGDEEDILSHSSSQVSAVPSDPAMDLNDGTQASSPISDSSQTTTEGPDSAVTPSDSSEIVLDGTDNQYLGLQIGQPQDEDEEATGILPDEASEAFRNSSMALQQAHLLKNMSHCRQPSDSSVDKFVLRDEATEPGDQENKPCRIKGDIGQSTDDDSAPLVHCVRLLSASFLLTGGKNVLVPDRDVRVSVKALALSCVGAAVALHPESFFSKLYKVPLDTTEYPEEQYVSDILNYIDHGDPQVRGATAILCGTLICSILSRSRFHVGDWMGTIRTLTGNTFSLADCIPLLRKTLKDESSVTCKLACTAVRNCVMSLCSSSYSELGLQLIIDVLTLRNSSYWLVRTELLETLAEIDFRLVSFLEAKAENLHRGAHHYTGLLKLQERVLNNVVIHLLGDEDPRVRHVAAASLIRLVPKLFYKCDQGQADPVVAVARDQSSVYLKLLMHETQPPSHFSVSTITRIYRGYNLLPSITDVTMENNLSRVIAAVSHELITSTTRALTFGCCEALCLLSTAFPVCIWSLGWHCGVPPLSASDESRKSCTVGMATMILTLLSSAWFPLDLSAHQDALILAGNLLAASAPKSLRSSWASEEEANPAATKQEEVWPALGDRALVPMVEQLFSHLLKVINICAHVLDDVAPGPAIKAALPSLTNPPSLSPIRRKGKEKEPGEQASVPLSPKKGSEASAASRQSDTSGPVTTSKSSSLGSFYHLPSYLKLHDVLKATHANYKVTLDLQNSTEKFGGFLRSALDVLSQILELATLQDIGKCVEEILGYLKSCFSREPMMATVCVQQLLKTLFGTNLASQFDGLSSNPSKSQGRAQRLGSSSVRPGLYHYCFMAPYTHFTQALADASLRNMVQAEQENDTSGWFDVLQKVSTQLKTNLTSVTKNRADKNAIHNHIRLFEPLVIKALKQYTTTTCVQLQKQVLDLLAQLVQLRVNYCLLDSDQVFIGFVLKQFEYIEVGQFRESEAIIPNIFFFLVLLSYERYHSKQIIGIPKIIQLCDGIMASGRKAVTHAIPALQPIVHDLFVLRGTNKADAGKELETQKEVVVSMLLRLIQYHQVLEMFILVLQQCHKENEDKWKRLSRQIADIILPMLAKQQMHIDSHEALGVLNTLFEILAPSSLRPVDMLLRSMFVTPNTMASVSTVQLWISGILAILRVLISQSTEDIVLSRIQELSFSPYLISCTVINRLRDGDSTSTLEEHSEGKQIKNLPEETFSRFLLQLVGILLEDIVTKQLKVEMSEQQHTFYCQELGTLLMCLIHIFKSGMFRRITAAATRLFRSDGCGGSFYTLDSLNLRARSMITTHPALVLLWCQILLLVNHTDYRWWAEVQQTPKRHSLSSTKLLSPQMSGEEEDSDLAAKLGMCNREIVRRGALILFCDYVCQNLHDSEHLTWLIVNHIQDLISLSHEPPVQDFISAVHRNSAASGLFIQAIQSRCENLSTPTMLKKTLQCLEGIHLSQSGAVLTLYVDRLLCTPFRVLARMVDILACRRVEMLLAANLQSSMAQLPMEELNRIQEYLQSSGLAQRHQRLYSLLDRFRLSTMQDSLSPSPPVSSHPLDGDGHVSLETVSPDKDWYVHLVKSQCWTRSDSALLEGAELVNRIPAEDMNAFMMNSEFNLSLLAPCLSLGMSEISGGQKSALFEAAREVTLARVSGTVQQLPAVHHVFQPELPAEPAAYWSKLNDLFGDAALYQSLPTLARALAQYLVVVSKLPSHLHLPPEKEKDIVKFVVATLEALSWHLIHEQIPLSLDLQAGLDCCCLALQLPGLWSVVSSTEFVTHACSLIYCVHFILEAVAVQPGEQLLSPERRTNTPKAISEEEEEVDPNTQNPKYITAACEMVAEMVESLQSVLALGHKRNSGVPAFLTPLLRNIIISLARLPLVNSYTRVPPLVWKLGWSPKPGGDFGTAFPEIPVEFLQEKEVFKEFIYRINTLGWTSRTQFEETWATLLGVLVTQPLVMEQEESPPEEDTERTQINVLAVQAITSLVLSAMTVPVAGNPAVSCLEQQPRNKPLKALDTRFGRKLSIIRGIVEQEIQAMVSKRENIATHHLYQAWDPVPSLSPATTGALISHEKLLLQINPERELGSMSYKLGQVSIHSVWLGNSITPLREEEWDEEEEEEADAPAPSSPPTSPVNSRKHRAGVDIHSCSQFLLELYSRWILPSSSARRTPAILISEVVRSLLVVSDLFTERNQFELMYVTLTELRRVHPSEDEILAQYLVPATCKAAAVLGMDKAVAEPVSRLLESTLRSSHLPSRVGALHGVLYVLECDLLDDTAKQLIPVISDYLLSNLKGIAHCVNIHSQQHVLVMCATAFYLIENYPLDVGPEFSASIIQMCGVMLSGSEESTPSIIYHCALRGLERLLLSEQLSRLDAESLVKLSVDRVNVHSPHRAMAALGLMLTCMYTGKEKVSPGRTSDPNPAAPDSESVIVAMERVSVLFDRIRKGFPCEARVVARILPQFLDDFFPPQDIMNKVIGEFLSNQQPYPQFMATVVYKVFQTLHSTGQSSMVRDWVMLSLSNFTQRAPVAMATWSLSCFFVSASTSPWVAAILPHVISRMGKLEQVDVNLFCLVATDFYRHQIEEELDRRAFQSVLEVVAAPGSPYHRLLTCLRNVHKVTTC
Pf apPOL block – Pf-apPOL inhibitors, biochemical, fluorescence; inhibition, % at 10 µM; Plasmodium falciparum apicoplast DNA polymerase (apPOL); 210,000 tested, 0.25% active; Recombinant Pf-apPOL, molecular beacon fluorescence, 1.5 h
Numbers stand for hits; . = inactive; / = no result given; ! = not confirmed by another sample. No stated cut-off is given here; in the data, active means inhibition above about 50%; inactive means the rest.

SMILES	mHTT CaM bind	Pf apPOL block
COCCCN1CCn2c(nc3ccccc32)C1	.	.
O=C(c1ccc(Cl)cc1)N1CCC(n2c(-c3ccco3)nc3cccnc32)C1 (stereo not drawn)	77	.
O=C(c1ccc(OCC2CCCN(C(=O)c3ccccc3F)C2)cc1)N1CCCCC1 (stereo not drawn)	.	.
Cc1cc(I)cc2c1NC(c1ccc(F)cc1)C1CC=CC21 (stereo not drawn)	54	.
O=C1CCC[C@@H]2C[C@@]3(C[C@@H]4CCN1[C@H]24)Nc1cc([N+](=O)[O-])ccc1NC3=NC1CCCCC1	51.3	.
O=C(NCc1ccc(F)cc1)N1CCc2c(nc3cc[nH]n3c2=O)C1	.	.
N#CCCSc1nnc(-c2cccnc2)n1-c1ccc(Br)cc1	.	.
O=C(CN1C(=O)C(c2ccccc2)=NC12CCCCC2)Nc1ccc(F)cc1	.	.
CC(C)(C)n1cnc2cc(NCc3ccc(Br)cc3)ccc21	61	.
O=C(Nc1ccc(-c2nc3ccccc3s2)c(O)c1)c1ccc(Cl)c([N+](=O)[O-])c1	.	.
Cc1c(C#N)c(-n2cccc2)n(CC2CC2)c1C	/	.
CN(C)C(=O)c1cn(-c2ccccc2)nc1-c1cccnc1	.	.
CCCn1c(-c2ccc(S(=O)(=O)N3CCOCC3)cc2)csc1=Nc1ccccc1	.	.
C=CS(=O)(=O)c1sc(Cl)c(N2CCOCC2)c1[N+](=O)[O-]	60	.
Cc1cccc(COC[C@H](Cc2ccccc2)N2CCN(C(=O)c3cccc(C)c3)CCC2=O)c1	80.8!	.
O=C1C(Nc2cccc(Cl)c2)=C(N2CCCCC2)C(=O)c2ccccc21	68.0	.
Cc1ccccc1-n1nc2c(c1NC(=O)C1CCCCC1)CSC2	52	.
O=C(CSc1ccccc1)N1CCOCC1	.	.
CCCn1c(C(=O)NCc2ccc(F)cc2)cc2sccc21	.	.
Cc1ccc(-n2ncc3c(N4CCOCC4)ncnc32)c(C)c1	56	.
O=[N+]([O-])c1ccc(Cc2ccncc2)cc1	.	.
O=C1NN(c2ccc(Cl)c(Cl)c2)C(=O)/C1=C/c1ccc(-c2ccc3c(c2)COC3=O)o1	60	56
CCOc1cc(C(=O)NCCSc2c(C)[nH]c3ccccc23)cc(OCC)c1OCC	.	.
Cc1ccc(-c2ccc(CN3C(C(C)C)C(=O)N(Cc4cn(Cc5ccco5)nn4)CCS3(=O)=O)cc2)cc1 (stereo not drawn)	64.7	.
CS(=O)(=O)N1CCC(CNC(=O)c2cccc(Br)c2)CC1	.	.
SMILES	mHTT CaM bind	Pf apPOL block
Cc1cccc(C(=O)N2CCN(C)CC2)c1	.	.
CCNC(=O)N1CCCC(c2cccc(C(=O)NCc3ccc(C)o3)c2)C1 (stereo not drawn)	.	.
COc1cccc(C(=O)N2CCC(c3noc(-c4cccc(OC)c4)n3)CC2)c1	.	.
Cc1ccc(C2=NN(C(=O)CN3CCOCC3)C(c3ccccc3C)C2)c(C)c1 (stereo not drawn)	86.0	.
O=C(CN1N=C(c2ccc(Cl)cc2)CCC1=O)NCCN1CCc2ccccc2C1	52	.
CCOC(=O)N1CCN(C(=O)c2ccc([N+](=O)[O-])cc2)CC1	.	.
Cc1cccc(NCN2C(=O)S/C(=C\c3ccc(F)cc3)C2=O)c1	55	.
Cc1cc(OCCNCCO)cc(C)c1Cl	.	.
Cc1cccc(NS(=O)(=O)c2cc3c(s2)CCN(C(=O)C2CC2)C3)c1C	.	.
COCCCNC(=O)c1cnn2c(C(F)(F)F)cc(-c3ccccc3)nc12	.	.
O=C1C[C@H]2C=CCc3cccc(c32)CN1Cc1ccc(Br)cc1	.	.
O=C(NC1CC2CC1CN2C(=O)Nc1ccc(Cl)cc1F)c1ccccc1 (stereo not drawn)	.	.
Cc1[nH]c2ccccc2c1SCCNC(=O)c1c(F)cccc1F	.	.
CSc1cccc(NC(=O)C2CC(=O)N(c3ccc4c(c3)CCN4C(=O)C3CC3)C2)c1 (stereo not drawn)	.	.
CC1CCCC(NC(=O)C(Cc2ccccc2)NS(=O)(=O)c2ccc(Cl)cc2)C1C (stereo not drawn)	.	.
O=C(Nc1cc(-c2ccccn2)no1)c1cccc(C(F)(F)F)c1	.	.
COc1ccc(N=C2SC(C(=O)N3CCN(c4ccc(F)cc4)CC3)CC(=O)N2C)cc1 (stereo not drawn)	51	.
CN(C)S(=O)(=O)c1ccc(C(=O)N2Cc3nn(C(C)(C)C)c(-n4cccc4)c3C2)cc1	54	.
COc1ccc(C(CC(=O)N2CCCC2)c2c(OC)cc(OC)c3ccc(=O)oc23)cc1 (stereo not drawn)	.	.
CC(C)CCNC(=O)C1(C)CCC(=O)N1CCCN1CCN(c2cccc(Cl)c2)CC1 (stereo not drawn)	.	.
COc1ccc(C2Oc3ccccc3C3=C2C(c2ccc(F)cc2)n2ncnc2N3)cc1 (stereo not drawn)	.	.
CCN1CCN(CC2CCN(S(=O)(=O)Cc3c(F)cccc3Cl)CC2)CC1	.	.
Oc1cccc2ccc(/C=C/c3ccc4c(c3)OCO4)nc12	.	.
O=C(Nc1ccc2c(c1)N(S(=O)(=O)c1ccccc1)CCC2)c1ccccc1[N+](=O)[O-]	.	.
O=C(c1ccc(C(F)(F)F)cc1)N1CCC(Cc2nnc(-c3ccccc3)o2)CC1	57	.
SMILES	mHTT CaM bind	Pf apPOL block
CC1(C)CC(C)(c2cccc3ccccc23)c2cccc3cccc1c23 (stereo not drawn)	/	.
Cc1ccc(N2C(=O)C(N3C(=O)c4ccccc4C3=O)C2c2ccc(N(C)C)cc2)cc1F (stereo not drawn)	.	.
NC(=O)c1c(N)sc2c1CCCCC2	64	.
CC[C@@H]1C(c2cccc(Cl)c2)=NN(c2ccc(Br)cc2)[C@H]1C(=O)N1CCOC1=O	95	.
O=C(O)CCC(=O)N1N=C(c2ccc([N+](=O)[O-])cc2)CC1c1ccc(Br)cc1 (stereo not drawn)	.	.
O=C(c1ccc(F)cc1)N1CCCC(c2ccnc(-c3ccccc3)n2)C1 (stereo not drawn)	.	.
COc1cc(/C=C2/NC(=O)N(Cc3ccc(Br)cc3)C2=O)cc(OC)c1O	55	.
COc1ccc(NC(=O)c2cc(C)n3nccc3n2)cc1Cl	.	.
O=c1c2c(-c3ccccc3)csc2nc2c3ccccc3c(NCc3ccco3)nn12	100	.
Cc1[nH]c2ccccc2c1SCCNC(=O)c1cccc(Cl)c1	.	.
O=C1OCCN1C(=O)[C@H]1[C@H](c2ccccc2)C(c2cccc(Cl)c2)=NN1c1ccc(Br)cc1	.	.
Nc1c(-c2ccccc2Cl)c2cc(Br)ccc2[nH]c1=O	79.0	.
O=c1c(-c2ccc(O)cc2)coc2cc(O)cc(O)c12	/	.
Cc1cc(=O)[nH]c(N=C(N)Nc2ccc(F)cc2)n1	.	.
